According to ChEMBL document CHEMBL1961873, “Compounds: GSK PKIS; Assays: Nanosyn kinase panel” (2012):

Tests used:
[1] = target: T1, Mitogen-activated protein kinase 12 (Homo sapiens) (UniProt P53778); conditions: at 1 µM;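 also: values are averaged p38gamma kinase inhibition readings, compounds tested at 1 µM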
T1 sequence (whole entry): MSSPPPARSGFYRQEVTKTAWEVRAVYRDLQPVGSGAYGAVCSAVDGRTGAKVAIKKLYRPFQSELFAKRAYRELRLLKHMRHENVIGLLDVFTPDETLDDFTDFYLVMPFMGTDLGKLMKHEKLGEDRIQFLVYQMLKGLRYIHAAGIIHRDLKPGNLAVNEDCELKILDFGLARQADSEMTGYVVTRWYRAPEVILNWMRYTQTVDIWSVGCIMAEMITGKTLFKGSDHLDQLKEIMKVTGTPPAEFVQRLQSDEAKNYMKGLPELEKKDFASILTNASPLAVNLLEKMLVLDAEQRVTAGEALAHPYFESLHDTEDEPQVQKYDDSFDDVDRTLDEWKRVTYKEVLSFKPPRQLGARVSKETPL

[2] = target: SRSF protein kinase 1 (Homo sapiens) (UniProt Q96SB4); conditions: at 0.1 µM
Sequence of SRSF protein kinase 1 (Homo sapiens) (Q96SB4 whole entry, canonical isoform): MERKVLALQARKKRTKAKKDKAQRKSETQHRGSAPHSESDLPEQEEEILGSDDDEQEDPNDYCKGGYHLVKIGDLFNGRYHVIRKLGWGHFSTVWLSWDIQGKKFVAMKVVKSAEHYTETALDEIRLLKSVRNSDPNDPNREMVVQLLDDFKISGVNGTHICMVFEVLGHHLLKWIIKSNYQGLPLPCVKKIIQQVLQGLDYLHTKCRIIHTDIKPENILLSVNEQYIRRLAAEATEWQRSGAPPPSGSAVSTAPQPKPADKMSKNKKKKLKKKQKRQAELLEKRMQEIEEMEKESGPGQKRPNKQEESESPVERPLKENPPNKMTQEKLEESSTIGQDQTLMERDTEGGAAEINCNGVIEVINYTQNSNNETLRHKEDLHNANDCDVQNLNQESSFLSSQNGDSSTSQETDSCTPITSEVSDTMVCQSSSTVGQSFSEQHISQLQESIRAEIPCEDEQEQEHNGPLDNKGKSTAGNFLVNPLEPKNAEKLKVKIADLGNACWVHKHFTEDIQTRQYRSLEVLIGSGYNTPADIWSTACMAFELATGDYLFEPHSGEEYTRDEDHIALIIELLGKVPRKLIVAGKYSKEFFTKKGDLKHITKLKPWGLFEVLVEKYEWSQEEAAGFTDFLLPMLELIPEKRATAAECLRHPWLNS

[3] = target: SRSF protein kinase 1 (Homo sapiens) (UniProt Q96SB4); conditions: at 1 µM
[4] = target: Phosphatidylinositol 4,5-bisphosphate 3-kinase catalytic subunit alpha isoform (Homo sapiens) (UniProt P42336); conditions: at 0.1 µM
Sequence of Phosphatidylinositol 4,5-bisphosphate 3-kinase catalytic subunit alpha isoform (Homo sapiens) (P42336 whole entry, canonical isoform): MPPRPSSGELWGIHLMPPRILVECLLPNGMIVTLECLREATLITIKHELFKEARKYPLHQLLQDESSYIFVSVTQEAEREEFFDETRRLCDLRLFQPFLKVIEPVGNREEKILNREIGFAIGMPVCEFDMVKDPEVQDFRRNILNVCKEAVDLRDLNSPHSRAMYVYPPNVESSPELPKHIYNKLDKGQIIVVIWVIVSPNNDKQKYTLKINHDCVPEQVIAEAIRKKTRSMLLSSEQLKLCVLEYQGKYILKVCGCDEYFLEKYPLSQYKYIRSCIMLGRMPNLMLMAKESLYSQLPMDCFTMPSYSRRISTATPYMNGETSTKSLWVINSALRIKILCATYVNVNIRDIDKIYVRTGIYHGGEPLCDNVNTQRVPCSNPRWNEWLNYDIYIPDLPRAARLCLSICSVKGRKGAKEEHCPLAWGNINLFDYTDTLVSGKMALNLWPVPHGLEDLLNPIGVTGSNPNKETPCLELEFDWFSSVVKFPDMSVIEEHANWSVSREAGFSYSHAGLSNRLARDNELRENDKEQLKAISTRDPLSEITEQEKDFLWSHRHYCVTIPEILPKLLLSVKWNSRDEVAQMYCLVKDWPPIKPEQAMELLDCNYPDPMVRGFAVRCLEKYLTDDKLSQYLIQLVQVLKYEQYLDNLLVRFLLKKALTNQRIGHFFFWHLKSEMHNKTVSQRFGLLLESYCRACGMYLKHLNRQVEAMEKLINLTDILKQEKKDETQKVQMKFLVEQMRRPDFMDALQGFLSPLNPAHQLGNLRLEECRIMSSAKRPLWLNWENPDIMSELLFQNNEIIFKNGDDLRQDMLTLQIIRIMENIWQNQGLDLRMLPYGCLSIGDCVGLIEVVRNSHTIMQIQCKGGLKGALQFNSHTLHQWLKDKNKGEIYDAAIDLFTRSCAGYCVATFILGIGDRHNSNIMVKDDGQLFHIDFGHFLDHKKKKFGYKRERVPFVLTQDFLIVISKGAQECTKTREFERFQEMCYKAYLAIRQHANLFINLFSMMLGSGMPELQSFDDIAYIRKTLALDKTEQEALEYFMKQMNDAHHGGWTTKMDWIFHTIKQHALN

[5] = target: Phosphatidylinositol 4,5-bisphosphate 3-kinase catalytic subunit alpha isoform (Homo sapiens) (UniProt P42336); conditions: at 1 µM
[6] = target: T2, Phosphatidylinositol 4,5-bisphosphate 3-kinase catalytic subunit delta isoform (Homo sapiens) (UniProt O00329); conditions: at 0.1 µM
T2 sequence (whole entry): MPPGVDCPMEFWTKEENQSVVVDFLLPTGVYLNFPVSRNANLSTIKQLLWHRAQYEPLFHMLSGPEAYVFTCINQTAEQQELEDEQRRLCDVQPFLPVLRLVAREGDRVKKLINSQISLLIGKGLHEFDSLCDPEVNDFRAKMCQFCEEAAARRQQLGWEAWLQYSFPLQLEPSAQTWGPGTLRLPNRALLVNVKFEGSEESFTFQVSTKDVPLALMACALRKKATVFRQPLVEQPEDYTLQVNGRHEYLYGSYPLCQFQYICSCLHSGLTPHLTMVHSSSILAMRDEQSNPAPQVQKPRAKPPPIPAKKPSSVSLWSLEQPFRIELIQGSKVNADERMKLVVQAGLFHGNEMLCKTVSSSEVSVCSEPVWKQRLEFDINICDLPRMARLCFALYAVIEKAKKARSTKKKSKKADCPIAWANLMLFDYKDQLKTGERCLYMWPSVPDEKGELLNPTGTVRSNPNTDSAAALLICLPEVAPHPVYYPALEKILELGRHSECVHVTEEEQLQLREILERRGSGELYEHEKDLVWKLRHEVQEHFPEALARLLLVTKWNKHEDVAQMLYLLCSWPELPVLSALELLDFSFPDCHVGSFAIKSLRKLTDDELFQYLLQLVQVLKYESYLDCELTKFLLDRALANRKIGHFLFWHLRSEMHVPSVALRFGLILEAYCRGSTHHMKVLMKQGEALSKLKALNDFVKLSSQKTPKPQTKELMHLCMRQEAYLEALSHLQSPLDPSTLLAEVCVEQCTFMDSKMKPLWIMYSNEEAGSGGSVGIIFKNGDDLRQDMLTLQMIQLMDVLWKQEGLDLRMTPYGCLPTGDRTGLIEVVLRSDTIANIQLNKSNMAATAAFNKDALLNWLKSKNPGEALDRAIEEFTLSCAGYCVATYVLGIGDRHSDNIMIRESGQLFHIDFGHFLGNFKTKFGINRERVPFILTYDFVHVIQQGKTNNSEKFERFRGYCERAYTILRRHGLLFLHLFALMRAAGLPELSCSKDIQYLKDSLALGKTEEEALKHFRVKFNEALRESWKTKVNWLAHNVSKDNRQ

[7] = target: T2, Phosphatidylinositol 4,5-bisphosphate 3-kinase catalytic subunit delta isoform (Homo sapiens); conditions: at 1 µM
[8] = target: Phosphatidylinositol 4-kinase beta (Homo sapiens) (UniProt Q9UBF8); conditions: at 0.1 µM
Sequence of Phosphatidylinositol 4-kinase beta (Homo sapiens) (Q9UBF8 2-816 limits assumed): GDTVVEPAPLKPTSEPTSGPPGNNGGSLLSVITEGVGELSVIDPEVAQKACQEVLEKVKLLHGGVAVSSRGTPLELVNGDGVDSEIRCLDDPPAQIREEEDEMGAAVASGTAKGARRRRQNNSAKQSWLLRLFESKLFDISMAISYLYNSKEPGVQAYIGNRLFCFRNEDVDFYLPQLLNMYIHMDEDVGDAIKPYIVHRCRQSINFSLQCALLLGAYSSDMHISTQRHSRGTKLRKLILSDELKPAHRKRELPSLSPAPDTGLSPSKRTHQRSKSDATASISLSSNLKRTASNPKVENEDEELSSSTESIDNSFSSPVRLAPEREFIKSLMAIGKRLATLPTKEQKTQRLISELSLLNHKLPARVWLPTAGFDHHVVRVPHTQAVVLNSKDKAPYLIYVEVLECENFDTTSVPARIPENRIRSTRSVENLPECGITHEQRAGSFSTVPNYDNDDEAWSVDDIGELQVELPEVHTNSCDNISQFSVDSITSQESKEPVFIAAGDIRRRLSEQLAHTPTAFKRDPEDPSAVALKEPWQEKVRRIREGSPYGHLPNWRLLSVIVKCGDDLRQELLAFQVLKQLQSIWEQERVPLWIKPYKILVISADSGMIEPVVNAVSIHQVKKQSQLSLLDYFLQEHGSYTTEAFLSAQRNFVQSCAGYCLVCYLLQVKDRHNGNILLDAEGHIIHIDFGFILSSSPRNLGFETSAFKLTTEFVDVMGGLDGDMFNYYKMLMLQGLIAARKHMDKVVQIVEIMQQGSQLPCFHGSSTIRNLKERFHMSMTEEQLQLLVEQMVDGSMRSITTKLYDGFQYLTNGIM

[9] = target: Phosphatidylinositol 4-kinase beta (Homo sapiens) (UniProt Q9UBF8); conditions: at 1 µM
[10] = target: Sphingosine kinase 1 (Homo sapiens) (UniProt Q9NYA1); conditions: at 0.1 µM
Sequence of Sphingosine kinase 1 (Homo sapiens) (Q9NYA1 whole entry): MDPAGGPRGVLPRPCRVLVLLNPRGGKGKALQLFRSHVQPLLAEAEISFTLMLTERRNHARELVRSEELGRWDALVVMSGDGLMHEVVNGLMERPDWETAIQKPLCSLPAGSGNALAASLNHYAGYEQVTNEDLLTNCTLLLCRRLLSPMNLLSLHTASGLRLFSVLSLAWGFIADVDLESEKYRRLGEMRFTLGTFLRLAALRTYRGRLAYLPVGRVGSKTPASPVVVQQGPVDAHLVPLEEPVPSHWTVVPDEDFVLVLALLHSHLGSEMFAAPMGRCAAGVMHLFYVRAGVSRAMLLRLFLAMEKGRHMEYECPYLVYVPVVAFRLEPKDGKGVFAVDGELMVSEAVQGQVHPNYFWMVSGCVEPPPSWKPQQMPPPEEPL

[11] = target: Sphingosine kinase 1 (Homo sapiens) (UniProt Q9NYA1); conditions: at 1 µM
[12] = target: T3, Sphingosine kinase 2 (Homo sapiens) (UniProt Q9NRA0); conditions: at 0.1 µM
T3 sequence (whole entry): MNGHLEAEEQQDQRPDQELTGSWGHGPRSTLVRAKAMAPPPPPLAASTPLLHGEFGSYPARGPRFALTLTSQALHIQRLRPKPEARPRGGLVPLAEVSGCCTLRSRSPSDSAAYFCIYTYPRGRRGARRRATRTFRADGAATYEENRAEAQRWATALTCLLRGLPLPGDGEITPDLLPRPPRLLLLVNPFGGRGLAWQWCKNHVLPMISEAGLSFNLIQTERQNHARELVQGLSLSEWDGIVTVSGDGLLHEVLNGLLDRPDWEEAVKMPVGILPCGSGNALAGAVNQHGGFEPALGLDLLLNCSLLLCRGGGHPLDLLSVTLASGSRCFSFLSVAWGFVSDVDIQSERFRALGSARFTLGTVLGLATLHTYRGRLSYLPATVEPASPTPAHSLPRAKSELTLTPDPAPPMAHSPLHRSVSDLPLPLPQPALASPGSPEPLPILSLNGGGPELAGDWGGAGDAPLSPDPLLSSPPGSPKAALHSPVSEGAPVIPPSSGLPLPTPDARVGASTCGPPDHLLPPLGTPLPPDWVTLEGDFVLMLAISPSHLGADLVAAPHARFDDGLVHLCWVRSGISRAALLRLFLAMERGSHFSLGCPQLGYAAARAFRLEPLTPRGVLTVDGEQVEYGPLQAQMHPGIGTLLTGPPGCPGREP

[13] = target: T3, Sphingosine kinase 2 (Homo sapiens); conditions: at 1 µM
[14] = target: Casein kinase II subunit alpha (Homo sapiens) (UniProt P68400); conditions: at 0.1 µM
Sequence of Casein kinase II subunit alpha (Homo sapiens) (P68400 whole entry, looked up): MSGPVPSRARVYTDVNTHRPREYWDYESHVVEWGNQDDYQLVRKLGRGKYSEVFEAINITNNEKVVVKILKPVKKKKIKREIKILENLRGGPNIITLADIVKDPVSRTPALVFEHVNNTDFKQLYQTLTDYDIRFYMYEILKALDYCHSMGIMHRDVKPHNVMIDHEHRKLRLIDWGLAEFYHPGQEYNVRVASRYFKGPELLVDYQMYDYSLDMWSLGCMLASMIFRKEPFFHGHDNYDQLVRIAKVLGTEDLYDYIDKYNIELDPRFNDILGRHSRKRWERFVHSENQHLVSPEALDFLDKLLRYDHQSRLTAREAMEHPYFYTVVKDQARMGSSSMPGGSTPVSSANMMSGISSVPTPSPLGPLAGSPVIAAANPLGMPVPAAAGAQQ

[15] = target: Casein kinase II subunit alpha (Homo sapiens) (UniProt P68400); conditions: at 1 µM
[16] = target: T4, Inhibitor of nuclear factor kappa-B kinase subunit alpha (Homo sapiens) (UniProt O15111); conditions: at 0.1 µM
T4 sequence (whole entry): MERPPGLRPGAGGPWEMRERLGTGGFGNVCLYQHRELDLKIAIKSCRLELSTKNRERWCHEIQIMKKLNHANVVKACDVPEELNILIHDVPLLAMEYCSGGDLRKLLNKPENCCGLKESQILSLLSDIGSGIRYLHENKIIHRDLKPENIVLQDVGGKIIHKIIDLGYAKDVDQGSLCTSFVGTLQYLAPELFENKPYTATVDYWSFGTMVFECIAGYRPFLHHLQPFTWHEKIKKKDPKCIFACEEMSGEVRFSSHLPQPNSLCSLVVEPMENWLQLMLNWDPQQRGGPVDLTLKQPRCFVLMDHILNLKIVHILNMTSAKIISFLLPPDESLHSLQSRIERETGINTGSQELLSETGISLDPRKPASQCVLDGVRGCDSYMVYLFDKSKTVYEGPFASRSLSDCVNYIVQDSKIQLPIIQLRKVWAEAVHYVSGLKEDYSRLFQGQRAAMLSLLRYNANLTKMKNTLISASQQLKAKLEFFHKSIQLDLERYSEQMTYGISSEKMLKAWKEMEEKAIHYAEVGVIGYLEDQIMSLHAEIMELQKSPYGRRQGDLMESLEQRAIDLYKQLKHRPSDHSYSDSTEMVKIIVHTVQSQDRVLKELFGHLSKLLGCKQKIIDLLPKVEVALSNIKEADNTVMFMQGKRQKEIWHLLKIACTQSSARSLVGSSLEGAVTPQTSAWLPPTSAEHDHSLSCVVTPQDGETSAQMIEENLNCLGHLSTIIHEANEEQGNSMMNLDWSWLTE

[17] = target: T4, Inhibitor of nuclear factor kappa-B kinase subunit alpha (Homo sapiens); conditions: at 1 µM
[18] = target: T5, Inhibitor of nuclear factor kappa-B kinase subunit beta (Homo sapiens) (UniProt O14920); conditions: at 0.1 µM
T5 sequence (whole entry): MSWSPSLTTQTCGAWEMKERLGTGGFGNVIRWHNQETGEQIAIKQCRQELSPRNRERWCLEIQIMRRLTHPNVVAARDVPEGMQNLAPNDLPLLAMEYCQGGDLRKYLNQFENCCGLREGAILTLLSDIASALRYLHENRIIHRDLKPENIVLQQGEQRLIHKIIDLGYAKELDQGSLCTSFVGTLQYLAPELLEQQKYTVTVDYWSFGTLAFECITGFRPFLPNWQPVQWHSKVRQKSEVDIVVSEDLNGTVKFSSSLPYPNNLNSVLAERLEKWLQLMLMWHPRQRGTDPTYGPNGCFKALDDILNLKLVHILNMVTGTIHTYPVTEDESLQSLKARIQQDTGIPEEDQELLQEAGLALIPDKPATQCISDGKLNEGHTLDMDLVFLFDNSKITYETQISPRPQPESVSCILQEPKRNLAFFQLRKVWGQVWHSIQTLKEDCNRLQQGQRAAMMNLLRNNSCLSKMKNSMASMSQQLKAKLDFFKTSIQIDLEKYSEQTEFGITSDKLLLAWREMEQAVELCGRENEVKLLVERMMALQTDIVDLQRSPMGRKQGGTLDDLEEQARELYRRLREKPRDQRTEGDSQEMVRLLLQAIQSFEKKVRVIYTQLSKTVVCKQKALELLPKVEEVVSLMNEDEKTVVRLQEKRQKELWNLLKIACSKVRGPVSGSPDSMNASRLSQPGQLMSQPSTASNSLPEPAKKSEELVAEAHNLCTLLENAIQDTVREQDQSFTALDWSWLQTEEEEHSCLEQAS

[19] = target: T5, Inhibitor of nuclear factor kappa-B kinase subunit beta (Homo sapiens); conditions: at 1 µM
[20] = target: T6, Inhibitor of nuclear factor kappa-B kinase subunit epsilon (Homo sapiens) (UniProt Q14164); conditions: at 0.1 µM;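 also: mean inhibition of IKKε reported, from the GSK PKIS dataset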
T6 sequence (whole entry): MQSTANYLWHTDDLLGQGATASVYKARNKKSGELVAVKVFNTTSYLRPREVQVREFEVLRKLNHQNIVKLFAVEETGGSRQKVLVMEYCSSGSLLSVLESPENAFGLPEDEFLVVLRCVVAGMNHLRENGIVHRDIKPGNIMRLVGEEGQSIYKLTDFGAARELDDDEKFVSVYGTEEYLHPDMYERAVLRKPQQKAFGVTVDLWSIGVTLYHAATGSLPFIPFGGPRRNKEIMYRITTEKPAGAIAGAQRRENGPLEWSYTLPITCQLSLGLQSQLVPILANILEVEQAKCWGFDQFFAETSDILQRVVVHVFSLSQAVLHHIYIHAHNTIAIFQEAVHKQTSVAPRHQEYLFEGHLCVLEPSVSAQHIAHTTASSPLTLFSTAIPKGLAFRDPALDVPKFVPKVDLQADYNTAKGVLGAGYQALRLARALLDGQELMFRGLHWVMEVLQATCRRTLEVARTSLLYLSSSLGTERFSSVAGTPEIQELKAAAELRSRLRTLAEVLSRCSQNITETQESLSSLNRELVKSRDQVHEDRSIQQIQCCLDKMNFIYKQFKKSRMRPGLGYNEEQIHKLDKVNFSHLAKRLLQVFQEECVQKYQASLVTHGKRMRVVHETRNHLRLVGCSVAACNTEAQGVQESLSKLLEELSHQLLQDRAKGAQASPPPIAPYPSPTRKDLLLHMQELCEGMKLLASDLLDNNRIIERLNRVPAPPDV

Compound | inhibition [1] | inhibition [2] | inhibition [3] | inhibition [4] | inhibition [5] | inhibition [6] | inhibition [7] | inhibition [8] | inhibition [9] | inhibition [10] | inhibition [11] | inhibition [12] | inhibition [13] | inhibition [14] | inhibition [15] | inhibition [16] | inhibition [17] | inhibition [18] | inhibition [19] | inhibition [20]
CN1CCC(n2cnc(-c3ccc(F)cc3)c2-c2ccnc(Nc3ccccc3)n2)CC1 | 9.03% | -1.25% | -1.27% | 1.36% | 1.8% | -0.07% | 4.79% | -0.93% | 1.36% | 1.77% | -6.88% | -0.42% | 0.78% | 3.62% | 8.56% | 6.78% | 1.62% | 2.83% | 3.93% | 3.59%
N#Cc1c(NC(=O)c2ccc(F)cc2)sc2c1CCCC2 | 0.08% | -1.47% | -1.93% | 1.06% | 0.48% | 1.32% | -1.48% | -4.06% | 1.29% | -0.62% | -1.09% | 0.33% | 0% | 0.61% | 1.89% | 5.73% | 4.51% | 1.94% | 4.15% | 2.43%
CS(=O)(=O)CCNCc1coc(-c2ccc3ncnc(Nc4ccc(OCc5ccccc5)cc4)c3c2)c1 | 3.41% | -2.53% | -3.45% | 2.17% | 3.25% | 0.39% | 0.49% | -2.05% | -3.75% | 4.73% | -1.49% | 0% | -0.98% | 1.05% | 6.53% | 4.1% | 2.85% | 3.35% | 5.11% | 4.2%
CC(=O)NCc1cccc(C#Cc2cncnc2Nc2ccc(OCc3cccc(F)c3)c(Cl)c2)c1 | 1.37% | -0.72% | -2.28% | -1.17% | 0.49% | -1.34% | -0.33% | -4.32% | -2.4% | 2.94% | -1.56% | -0.13% | -2.39% | -0.56% | 1.55% | -0.42% | 3.17% | -1.42% | 1.29% | 0.37%
Cc1ccc2c(-c3ccnc(Nc4ccccc4)n3)c(-c3ccc(F)cc3)nn2n1 | 2.32% | -1.57% | -2.42% | 2.88% | 0.97% | 2.44% | 4.54% | 2.52% | 1.56% | 0% | 1.05% | -1.64% | 0% | 1.08% | -2.67% | 5% | 0.7% | 4.32% | 1.74% | 1.25%
COc1ccc(-c2nn3ncccc3c2-c2ccnc(Nc3ccc4c(c3)OCCO4)n2)cc1 | 1.16% | -0.82% | -2.72% | 2.37% | 3.63% | 2.13% | 5.91% | -2.82% | -1.12% | -0.35% | -0.22% | -0.07% | 0.39% | 7.89% | 3.92% | 6.88% | 1.71% | 3.03% | 1.7% | 1.54%
CNC(=O)c1cncc(/C=C/c2ccccc2Cl)c1 | -0.18% | 0.65% | 3.33% | 1.22% | 1.59% | 0.5% | 0.38% | 3.54% | 1.28% | 0.48% | -2.41% | 0.11% | -0.01% | 0.75% | 8.72% | 2.99% | -3.09% | -0.46% | 1.87% | 2.76%
